Here are results for 40 compounds from PubChem BioAssay (Tox21).

Inconclusive results are not listed. A number with no mark means an inactive call. Calls come from the whole dose curve; as a rule, active = well fitted cell-killing curve with a large enough effect in the repeat runs; inconclusive = weak or mixed curves, or effect the other way; inactive = no such curve, though single readings can be large or run the other way.
% is set by controls: 0 for no effect and ±100 for the full control effect.

A short description of the test: qHTS assay for small molecule activators of the heat shock response signaling pathway - cell viability counter screen (AID 743209). Note: nearly all actives have a fitted effect of over 50% in size. The settings on record: HSE-bla HeLa viability, CellTiter-Glo luminescence, 5 h; series mostly up to 62.6 µM; activity change, negative = cytotoxicity: at the top concentration. An excerpt:
U.S. Tox21 Program National Center for Advancing Translational Sciences [NCATS] NIH Chemical Genomics Center [NCGC] U.S. Environmental Protection Agency [EPA] National Institutes of Environmental Health Sciences [NIEHS] National Toxicology Program [NTP] U.S. Food and Drug Administration [FDA] Tox21 Assay Overview: Various chemicals, environmental and physiological stress conditions may lead to the activation of heat shock response/ unfolded protein response (HSR/UPR). There are three heat shock transcription factors (HSFs) (HSF-1, -2, and -4) mediating transcriptional regulation of the human HSR. To identify the compounds that activate HSR signaling, HSE-bla HeLa cell line (Invitrogen, Carlsbad, CA, USA) containing a beta-lactamase reporter gene under the control of the heat shock response elements was used to screen Tox21 10K compound library. The cytotoxicity of the Tox21 compound library against the HSE-bla HeLa cell line was tested in parallel by measuring the cell viability using CellTiter-Glo assay (Promega, Madison, WI) in the same wells.
Tox21 Assay Protocol Summary: The CellSensor HSE-bla HeLa cells (Invitrogen, Carlsbad, CA, USA) were dispensed at 1500 cells/6uL/well into 1536-well black wall/clear bottom plates using a Multidrop combi (Thermo Fisher Scientific, Waltham, MA) dispenser. After the assay plates were incubated at 37 C and 5% CO2 overnight, 23 nL of compounds dissolved in DMSO, positive controls or DMSO only was transferred to the assay plate by a Pintool station (Kalypsys, San Diego, CA). The plates were incubated at 37 C for 5 h. After 1 uL of LiveBLAzerTM B/G FRET substrate was added using a Flying Reagent Dispenser (FRD, Beckman Coulter, Indianapolis, IN, USA), the plates were incubated at room temperature for 2.5 h, and fluorescence intensity was measured by an Envision plate reader (PerkinElmer, Shelton, CT). For cell viability readout that measures cytotoxicity, 3 ul/well of CellTiter-Glo reagent was added into the assay plates using a FRD. After 30 min incubation at room temperature, the luminescence intensity in the plates was measured using a ViewLux (PerkinElmer) plate reader.
Turning to `O=C(Cl)c1c(Cl)cccc1Cl`, the “activity change, negative = cytotoxicity” value was -9.33% [at 81.1 µM].

For the compound `CC1(C)CCC(C)(C)c2cc(NC(=O)c3ccc(C(=O)O)cc3)ccc21`, the “activity change, negative = cytotoxicity” value was -3.19%.

On to `CC(C)NCC(O)c1cc(O)cc(O)c1` (stereo not given), for which the “activity change, negative = cytotoxicity” value was 4.83%.

For `CC(=O)O[C@@H]1C(=O)O[C@@H]2[C@H]1OC(=O)[C@@H]2OC(C)=O`, the “activity change, negative = cytotoxicity” value is 0.248%.

As to `O=C(O)Cc1cc(I)c(Oc2ccc(O)c(I)c2)c(I)c1`, the “activity change, negative = cytotoxicity” value is -12.3%.

Consider `CCCC(C)C`, for which the “activity change, negative = cytotoxicity” value was 16.1% [at 81.1 µM].

In the case of `Cc1ccccc1N=Nc1ccc(N=Nc2c(O)ccc3ccccc23)c(C)c1`, the “activity change, negative = cytotoxicity” value was -1.57%.

Turning to `COCCOCCOCCOCCOC`, the “activity change, negative = cytotoxicity” value was -5.94%.

Regarding `Cc1ccc(C(C)c2ccc(C)c(C)c2)cc1C`, the “activity change, negative = cytotoxicity” value was 6.1%.

In the case of `O=C(C(=O)c1ccc(Br)cc1)c1ccc(Br)cc1`, the “activity change, negative = cytotoxicity” value was 3.1% [at 29.1 µM].

`CC(=O)OCCc1ccccc1`: the “activity change, negative = cytotoxicity” value is 6.31%.

In the case of `CN1CCN(C2=Nc3cc(Cl)ccc3Nc3ccccc32)CC1`, the “activity change, negative = cytotoxicity” value is 6.93%.

Take `CC(C)=CCCC(C)CC=O` (stereo not given): the “activity change, negative = cytotoxicity” value was -6.75%.

Turning to `CCc1nn(C2CCCCC2)c2cc(C3(C#N)CCC(C(=O)O)CC3)ccc12` (stereo not given), the “activity change, negative = cytotoxicity” value was -6.39%.

For `CC(=O)/C(C)=C/C1C(C)=CCCC1(C)C` (stereo not given), the “activity change, negative = cytotoxicity” value is -2.41%.

For `CCCCOCCOCCOCCOCCO`, the “activity change, negative = cytotoxicity” value is 2.23%.

For `CCN1CCC[C@H]1CNC(=O)c1c(OC)ccc(Br)c1OC`, the “activity change, negative = cytotoxicity” value was 4.7%.

Take `CCCCCCCCCCCCCCCC(=O)OC/C=C(C)/C=C/C=C(C)/C=C/C1=C(C)CCCC1(C)C`: the “activity change, negative = cytotoxicity” value is 3.1%.

On to `O=C(O)c1cn(C2CC2)c2cc(Cl)c(F)cc2c1=O`, for which the “activity change, negative = cytotoxicity” value was 3.84%.

On to `CC(O)C1CCCCC1` (stereo not given), for which the “activity change, negative = cytotoxicity” value was -6.44%.

Take `N#CCc1cccc(C(F)(F)F)c1`: the “activity change, negative = cytotoxicity” value is 10.2%.

Consider `CN1CCC(=C2c3ccccc3CCc3sccc32)CC1`, for which the “activity change, negative = cytotoxicity” value is -2.19%.

With `CCCCCCCC/C=C\CCCCCCCC(N)=O`, the “activity change, negative = cytotoxicity” value is -5.08%.

On to `Cc1ccc(C(N)=O)cc1N`, for which the “activity change, negative = cytotoxicity” value was 4.61%.

As for `CC(C)(C)C1CCCCC1O` (stereo not given), the “activity change, negative = cytotoxicity” value was -0.211%.

`CCCCCCOC(=O)CCC`: the “activity change, negative = cytotoxicity” value is -0.688%.

For `CCOc1nc2cccc(C(=O)O)c2n1Cc1ccc(-c2ccccc2-c2nn[nH]n2)cc1`, the “activity change, negative = cytotoxicity” value is 8.6%.

With `O=C1[C@H](CC[C@H](O)c2ccc(F)cc2)[C@@H](c2ccc(O)cc2)N1c1ccc(F)cc1`, the “activity change, negative = cytotoxicity” value is -3.42%.

With `CCCCOC(=O)c1ccccc1C(=O)OCC(CC)CCCC` (stereo not given), the “activity change, negative = cytotoxicity” value is -6.62%.

In the case of `O=[N+]([O-])c1cccc(Cl)c1Cl`, the “activity change, negative = cytotoxicity” value is 8.13%.

Turning to `Oc1ccc(Sc2ccc(O)cc2)cc1`, the “activity change, negative = cytotoxicity” value was 9.05%.

As to `CC(C)(C)c1ccc(S)cc1`, the “activity change, negative = cytotoxicity” value is -8.96%.

Consider `CCN(CC)C(C)=O`, for which the “activity change, negative = cytotoxicity” value is 2.15% [at 81.1 µM].

On to `CC(=O)N(CC(=O)N(C)C)c1ccccc1`, for which the “activity change, negative = cytotoxicity” value was -10%.

`CN(C(=O)CCCOc1ccc2[nH]c(=O)ccc2c1)C1CCCCC1`: the “activity change, negative = cytotoxicity” value is 3.06%.

`Cn1sccc1=O`: the “activity change, negative = cytotoxicity” value was 4.22%.

For the compound `CC(C)c1ccc2c(C(C)C)cc(C(C)C)c(S(=O)(=O)O)c2c1`, the “activity change, negative = cytotoxicity” value was -4.39% [at 81.1 µM].

As to `O=S1(=O)c2cccc3cccc(c23)N1CCCN1CCN(c2ccc(F)cc2)CC1`, the “activity change, negative = cytotoxicity” value is 3.91%.

For the compound `Cn1c(N)nc2nc[nH]c2c1=O`, the “activity change, negative = cytotoxicity” value is -5.26%.

With `Oc1ccc(O)c2c(O)cccc12`, the “activity change, negative = cytotoxicity” value is -3%.
